Test [1] in a line: P. berghei load reduction in hepatocytes – cell-based, HepG2, luciferase luminescence, HepG2 viability, primary screen (AID 624349; in the data active means parasite load remaining mostly below about 12%, no sharp cut-off; inactive means mostly above about 10%;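 further: 100% = mean of DMSO negative control wells on the same plate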). Conditions: P. berghei liver stage in HepG2, luciferase luminescence, concentration not given here; parasite load remaining: stronger effect = lower value; viability: measured here: HepG2 viability without parasites.
Test [2] in a line: signal quenchers or enhancers, Cy5 substrate/SSB – biochemical, NIH Clinical Collection, E. coli SSB, artefact control for HCV NS3 helicase inhibitor project (AID 743268). Conditions: Cy5-oligo bound E. coli SSB, fluorescence interference.
Test [3] has as its system Hepatitis C virus NS3 helicase. Nature of the test: blockers of NS3h binding to DNA – biochemical, fluorescence polarization, NIH Clinical Collection, primary screen (AID 743270). Conditions: NS3 helicase binding to Cy5-dT15 DNA, stronger effect = higher value, concentration not given here. (Polarisation of emitted light reports the rotation of a fluorescent probe.)
The target of test [4] is Single-stranded DNA-binding protein (Escherichia coli (strain K12)) (UniProt P0AGE0). Nature of the test: SSB-ssDNA binding inhibitors – biochemical, fluorescence polarization, NIH Clinical Collection, counter-screen for HCV NS3 helicase inhibitor project (AID 743271; in the data active means inhibition above about 28%). Conditions: E. coli SSB-DNA binding, stronger effect = higher value, concentration not given here.
Test [5] in a line: compounds distorting NS3 helicase fluorescence signal – biochemical, NIH Clinical Collection, artefact control for HCV NS3 helicase inhibitor project (AID 743272).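 Further: HCV NS3 helicase with a Cy5 labelled single stranded DNA probe.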 Conditions: fluorescence interference counterscreen, HCV NS3 helicase assay; stronger effect = lower value. A general note: The purpose of a counterscreen is to sort out artefacts and off-target activity.
Test [6] is described as follows: Wnt pathway potentiators raising nuclear beta-catenin – imaging, WNT3A-conditioned medium, mouse C2C12, NPC library, primary screen (AID 1117326; in the data active means nuclear beta-catenin stimulation mostly above about 4.2%, no sharp cut-off; inactive means mostly below about 10%). Conditions: stronger effect = higher value.
The nature of test [7]: stimulators of insulin release from INS-1E, primary screen, cell-based, 5 mM glucose, NPC library (AID 1117329;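 active means compound raises insulin release from rat beta cells at 5 mM glucose, no numeric limit stated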). Conditions: rat INS-1E insulin secretion, at 10 µM, stronger effect = higher value.
Test [8] can be described thus: growth inhibition of GSK3B-pretreated HCT116 cells – cell-based, CellTiter-Glo, 0.2 to 20 µM (AID 1117336;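 active means compounds lowering colon cancer cell viability after pretreatment blocking the GSK3B kinase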). Conditions: HCT116 viability after GSK3B inhibitor, at 20 µM, stronger effect = higher value. For orientation: In ATP-based viability assays light output follows the ATP content of the culture.
Test [9] is described as follows: inhibition of endothelial tube formation, primary screen, imaging, VEGF stimulated, CD31 staining, tube area, NPC library (AID 1117340;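 active means compound that reduces growth-factor-driven endothelial tube area in a mixed cell culture, no cutoff stated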). Conditions: VEGF-stimulated ADSC/ECFC co-culture, at 10 µM, stronger effect = higher value.
The nature of test [10]: GLP1 release stimulators, primary, NCI-H716, NPC library (AID 1117341;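 active means compound raises GLP1 secretion from the human gut endocrine cells, with no numeric limit stated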). Conditions: NCI-H716 cells, at 10 µM, stronger effect = higher value.
A short description of test [11]: HCT116 colon cancer cell growth inhibition, primary screen, CellTiter-Glo luminescence, NPC library (AID 1117342;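 active means compounds that lower survival of HCT116 colon cancer cells in the luminescence readout, no numeric limit stated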). Conditions: at 20 µM (top of the series).
A short description of test [12]: reduced SW480 viability measured with CellTiter-Glo, NPC library, primary (AID 1117343;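 active means compounds that lower viability of the colon cancer cells in the luminescence readout, with no numeric limit stated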). Conditions: CellTiter-Glo luminescence; at 20 µM (top of the series).
Test [13] can be described thus: NPC library primary testing for decreased DLD-1 cell viability via CellTiter-Glo (AID 1117346;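 active means compounds that lower survival of DLD-1 colon cancer cells in the luminescence readout, no cutoff given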). Conditions: DLD-1 viability, CellTiter-Glo luminescence; at 20 µM (top of the series).
A short description of test [14]: viability loss with induced miR-34 in A549 – imaging, A549 dox-inducible miR-34, nuclei and caspase counts, primary screen (AID 1347080;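 active means compounds whose cell count with miR-34 switched on is under 0.7 times the count with it off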). Conditions: A549 miR-34 inducible, Hoechst nuclei count, 48 h.
The nature of test [15]: MELAS cybrid and Rieske KO viability enhancers – cell-based, MELAS cybrids, Rieske KO mouse fibroblasts, CellTiter-Glo, primary screen (AID 1508586;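 active means mean z-score across replicates of 1.96 or higher in either the MELAS or the Rieske mutant cell line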;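 further: z relative to plate mean and SD of compound and empty wells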). Conditions: low glucose.
Test [16] addresses NAD(+) hydrolase SARM1 (Homo sapiens) (UniProt Q6SZW1). Nature of the test: blocking NAD cleavage by SARM1 SAM-TIR – cell lysate, NAD-Glo luminescence (AID 1508614;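 active means compound whose remaining NAD level is above about 45 nM, limit read from the data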). Conditions: SAM-TIR HEK293T lysate NADase, at 1 µM, stronger effect = higher value.
The next test relates to F380Y. Nature of the test: BK channel mutant inhibitors and activators – cell-based, U2OS BacMam, thallium flux, beta subunits, selectivity assay, profiling panel (AID 1259406;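 active means thallium flux through the channel raised or lowered by more than 3 SD from vehicle-only wells, actives on both sides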;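 further: initial slope of Thallos dye fluorescence rise after thallium is added; log ratio against the mean of 0.3% DMSO vehicle wells on the same plate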). Conditions: U2OS BacMam BK variants, at 30 µM.
Test [17] addresses 6-phosphogluconate dehydrogenase, decarboxylating (Homo sapiens) (UniProt P52209). Nature of the test: inhibition of human phosphogluconate dehydrogenase – biochemical, recombinant enzyme, NADPH absorbance, primary screen (AID 1159550;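 active means at least 20% inhibition of 6-phosphogluconate dehydrogenase activity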). Conditions: recombinant 6PGD, NADPH absorbance 341 nm; at 10 µM; stronger effect = higher value.
Test [18] deals with Mitogen-activated protein kinase 7 (Homo sapiens) (UniProt Q13164). Nature of the test: Gal4-ERK5 driven luciferase induction – cell-based, HTS, primary screen (AID 1508626;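 active means luciferase signal above three times the same-plate solvent-only control wells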;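 further: luciferase driven by Gal4-ERK5 fusion binding five Gal4 sites before minimal TATA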). Conditions: HeLa Gal4-ERK5 transactivation, 18 h, at 5 µM, stronger effect = higher value.
[19] abbreviates: stronger effect = lower value, cell number ratio, induced over uninduced.
Setting [20] is: measured here: relative caspase fold change +Dox/-Dox.
Where [21] appears, read: measured here: total cells with miR-34 induction, stronger effect = lower value.
The mark [22] stands for this setting: measured here: total cells without miR-34 induction.
Setting [23] is: MELAS cybrid survival, CellTiter-Glo 48 h, stronger effect = higher value.
The mark [24] stands for this setting: Rieske KO mouse fibroblast survival, CellTiter-Glo 72 h.

From PubChem BioAssay come the findings set out here.

Several values for one entry are separate records, joined by “and”; a condition that tells them apart may be missing. Identical values can stand only once. Activity calls are given as the source filed them. Unless noted, how the calls were made is not given here.

Usually viability stands for a read-out of living cells in per cent, often relative to untreated cells. By inhibition is commonly meant the change of the read-out against control, counted positive when it falls.

NAD(+) hydrolase SARM1 (Homo sapiens), sequence (Q6SZW1 whole entry, looked up): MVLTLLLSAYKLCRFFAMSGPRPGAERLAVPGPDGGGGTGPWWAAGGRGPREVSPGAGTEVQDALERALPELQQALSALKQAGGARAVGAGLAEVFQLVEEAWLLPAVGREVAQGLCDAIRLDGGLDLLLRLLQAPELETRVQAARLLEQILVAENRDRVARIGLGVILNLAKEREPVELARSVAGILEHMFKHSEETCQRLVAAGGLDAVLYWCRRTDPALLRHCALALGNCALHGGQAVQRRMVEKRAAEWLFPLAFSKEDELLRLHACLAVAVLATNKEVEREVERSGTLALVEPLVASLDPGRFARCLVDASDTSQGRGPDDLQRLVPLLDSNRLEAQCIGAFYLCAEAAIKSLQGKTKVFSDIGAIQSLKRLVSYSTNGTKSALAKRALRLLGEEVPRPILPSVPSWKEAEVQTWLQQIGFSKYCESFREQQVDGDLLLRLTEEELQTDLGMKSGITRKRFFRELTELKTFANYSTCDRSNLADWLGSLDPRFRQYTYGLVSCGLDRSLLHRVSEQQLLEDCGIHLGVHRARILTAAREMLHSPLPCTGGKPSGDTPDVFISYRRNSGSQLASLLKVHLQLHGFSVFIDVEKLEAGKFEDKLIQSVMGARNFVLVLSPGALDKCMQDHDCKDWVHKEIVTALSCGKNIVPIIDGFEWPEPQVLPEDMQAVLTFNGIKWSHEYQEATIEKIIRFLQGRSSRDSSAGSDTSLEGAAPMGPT
6-phosphogluconate dehydrogenase, decarboxylating (Homo sapiens), sequence (P52209 whole entry, looked up, the tested form may be a part): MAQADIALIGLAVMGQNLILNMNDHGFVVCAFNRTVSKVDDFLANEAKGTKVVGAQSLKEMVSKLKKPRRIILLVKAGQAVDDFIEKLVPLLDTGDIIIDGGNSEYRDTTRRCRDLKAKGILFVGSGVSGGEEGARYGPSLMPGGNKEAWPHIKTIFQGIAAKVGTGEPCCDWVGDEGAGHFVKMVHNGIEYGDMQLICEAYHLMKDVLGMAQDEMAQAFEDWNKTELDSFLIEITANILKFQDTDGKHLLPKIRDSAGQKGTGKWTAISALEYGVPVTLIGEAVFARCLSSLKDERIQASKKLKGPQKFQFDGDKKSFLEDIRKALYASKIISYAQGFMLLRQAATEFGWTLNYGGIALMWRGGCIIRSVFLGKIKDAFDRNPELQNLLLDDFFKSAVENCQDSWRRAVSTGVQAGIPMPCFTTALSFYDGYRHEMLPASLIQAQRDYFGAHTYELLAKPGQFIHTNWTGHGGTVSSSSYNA
Mitogen-activated protein kinase 7 (Homo sapiens), sequence (Q13164 whole entry, looked up, the tested form may be a part): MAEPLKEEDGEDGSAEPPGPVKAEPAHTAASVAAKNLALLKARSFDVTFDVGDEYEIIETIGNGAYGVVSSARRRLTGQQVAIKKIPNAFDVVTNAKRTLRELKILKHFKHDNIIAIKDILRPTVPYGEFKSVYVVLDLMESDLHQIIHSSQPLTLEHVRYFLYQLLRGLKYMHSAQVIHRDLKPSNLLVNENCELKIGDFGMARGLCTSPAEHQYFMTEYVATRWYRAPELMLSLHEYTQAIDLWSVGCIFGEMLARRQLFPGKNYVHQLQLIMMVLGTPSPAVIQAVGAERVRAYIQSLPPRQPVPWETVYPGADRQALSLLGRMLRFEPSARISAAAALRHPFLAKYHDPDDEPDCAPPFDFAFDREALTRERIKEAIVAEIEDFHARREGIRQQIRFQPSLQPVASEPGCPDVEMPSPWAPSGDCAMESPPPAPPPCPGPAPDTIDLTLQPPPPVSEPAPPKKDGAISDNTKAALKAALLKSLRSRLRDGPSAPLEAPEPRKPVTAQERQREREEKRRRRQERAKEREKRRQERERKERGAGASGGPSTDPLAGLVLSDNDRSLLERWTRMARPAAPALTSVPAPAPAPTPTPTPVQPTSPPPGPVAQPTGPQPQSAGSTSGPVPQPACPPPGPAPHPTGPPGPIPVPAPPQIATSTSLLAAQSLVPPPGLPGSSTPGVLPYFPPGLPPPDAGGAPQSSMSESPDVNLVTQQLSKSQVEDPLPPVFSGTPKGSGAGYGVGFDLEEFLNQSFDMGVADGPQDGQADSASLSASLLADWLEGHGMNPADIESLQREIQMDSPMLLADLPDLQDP

Consider `C[C@@H](O)[C@H]1C(=O)N2C(C(=O)O)=C(S[C@@H]3CN[C@H](C(=O)N(C)C)C3)[C@H](C)[C@H]12`, for which, in test [1], the parasite load remaining was 81% (inactive) and 101% (inactive) and 24.6% (inactive). In addition, in [1], the viability is 74.6% and 72.6% and 92%. Besides, the fluorescence ratio in test [2] is 1.04 (inactive); in [5], 0.99 (inactive). Moreover, the figures for the inhibition in test [3] and in test [4] were 2.77% (inactive) and -0.87% (inactive), respectively. Besides, the nuclear beta-catenin stimulation in [6] (at 10 µM) is -1.7% (inactive) and -0.1% (inactive); in test [6] (stimulation, at 2 µM), 1% and 0.5%. For the same molecule, the insulin secretion stimulation in [7] was 1.9% (inactive) and 2% (inactive). In addition, the viability decrease in [8] was -24.1% (inactive) and -19.8% (inactive). Moreover, in test [9], the tube area decrease was -3.2% (inactive) and 11.7% (inactive). For the same molecule, in test [10], the GLP1 secretion stimulation was -1.2% (inactive) and -6.2% (inactive). For the same molecule, the inhibition of viability in [11] is 3.6% (inactive) and 6.7% (inactive). The viability decrease (inhibition) was 9.5% (inactive) and 15.1% (inactive) in test [12]; -2.2% (inactive) and -3.6% (inactive) in test [13]. Also, the fold change in test [14] (setting [19]) was 0.969 (inactive) and 0.909 (inactive); in test [14] (setting [20]) it was 0.61 and 1.16. The cell count in [14] (setting [21]) was 9470 and 9550; in test [14] (setting [22]), 9770 and 10500. In addition, the z-score in [15] (setting [23]) was 0.815 (inactive) and 0.0614 (inactive); in [15] (setting [24]), 1.23 and -0.866. Moreover, in test [16], the remaining NAD was 10 nM (inactive). For the same molecule, the log fold change Tl+ flux in the test on F380Y was 0.000985 (inactive).

In the case of `CC1(C)O[C@@H]2C[C@H]3[C@@H]4CCC5=CC(=O)C=C[C@]5(C)[C@@]4(F)[C@@H](O)C[C@]3(C)[C@]2(C(=O)CO)O1`, the parasite load remaining in test [1] was 89.9% (inactive). Besides, the viability in test [1] was 87.8%. Also, the fluorescence ratio in test [2] and in test [5] was 0.99 (inactive) in each case. Besides, the inhibition in test [3] was -0.45% (inactive); in test [4] it was 4.1% (inactive); in test [17] it was 10.8% (inactive). Moreover, the nuclear beta-catenin stimulation in test [6] (at 10 µM) was -0.5% (inactive); in test [6] (stimulation, at 2 µM), 3.8%. The insulin secretion stimulation in [7] is 3.4% (inactive). Besides, in test [8], the viability decrease is 21.8% (inactive). Also, in [9], the tube area decrease was 0.2% (inactive). Also, in [10], the GLP1 secretion stimulation was -1% (inactive). The inhibition of viability in test [11] is 8.4% (inactive). Besides, the results for the viability decrease (inhibition) in [12] and in test [13] were 34.9% (inactive) and -6.5% (inactive), respectively. The fold change is 0.992 (inactive) in test [14] (setting [19]) and 0.777 in [14] (setting [20]). In addition, the cell count was 7390 in test [14] (setting [21]) and 7450 in test [14] (setting [22]). Further, in test [16], the remaining NAD was 10 nM (inactive). Further, the luciferase signal in test [18] was 36 AU (inactive). In addition, the log fold change Tl+ flux in the test on F380Y is 0.0424 (inactive).

As to `CCC(=O)O[C@]1(C(=O)CCl)[C@@H](C)C[C@H]2[C@@H]3CCC4=CC(=O)C=C[C@]4(C)[C@@]3(F)[C@@H](O)C[C@@]21C`, the parasite load remaining in test [1] was 49% (inactive) and 35.1% (inactive). Further, in test [1], the viability is 110% and 128%. The fluorescence ratio in test [2] is 1.01 (inactive); in test [5], 0.96 (inactive). The inhibition in test [3] is 4.09% (inactive); in test [4], 2.57% (inactive); in test [17], 3.17% (inactive). The nuclear beta-catenin stimulation in test [6] (at 10 µM) was 4.4% (inactive); in test [6] (stimulation, at 2 µM), 3.8%. The insulin secretion stimulation in test [7] was 8.3% (inactive). Moreover, in test [8], the viability decrease was -89.8% (inactive). Also, in [9], the tube area decrease was 9.1% (inactive). The GLP1 secretion stimulation in test [10] is 2.1% (inactive). For the same molecule, the inhibition of viability in [11] was 2.9% (inactive). In addition, the viability decrease (inhibition) is 41% (inactive) in test [12] and 15.6% (inactive) in test [13]. Also, the fold change in test [14] (setting [19]) was 1.05 (inactive) and 0.839 (inactive); in test [14] (setting [20]), 2.64 and 1.67. Also, the cell count was 6300 and 6140 in [14] (setting [21]); 6030 and 7320 in [14] (setting [22]). Moreover, the z-score is 0.507 (inactive) and -0.252 (inactive) in test [15] (setting [23]); 1.67 and 0.844 in test [15] (setting [24]). Moreover, the remaining NAD in [16] was 10 nM (inactive). The luciferase signal in test [18] is 84 AU (inactive). Further, the log fold change Tl+ flux with F380Y is 0.112 (active).
